A selection: hits, their analogues and other compounds. The true share with any hit is near 0.8%.
TRHR PAM = qHTS for Small Molecule Agonists and Allosteric Enhancers of Human TRH Receptor: Primary Screen for Enhancers. TRHR cells, fluo-8 calcium fluorescence, EC20 TRH enhancement. enhancement, % at 2 µM. 360,000 tested, 0.66% active. AID 493056, 2011; in the data active = enhancement above about 30%; note: 0% is about no effect
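Enhancer read-out: after compound pinning and an initial kinetic agonist-mode read, an EC20 of TRH (10 nM final) was injected and fluo-8 calcium signal (Ex 480/Em 530) followed at 1 s/cycle for 100 cycles in TRHR-expressing cells.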
GRP78 ERSR act = qHTS for Inducers of the Endoplasmic Reticulum Stress Response (ERSR) in Human Glioma: qHTS; U87-MG GRP78 promoter luciferase reporter, 16 h; Potency, µM, inactives show top-dose activation, most hits filed as activators; 420,000 tested, 0.02% active; AID 602332, 2012; active = well fitted activation curve with a large enough effect; inconclusive = small, poorly fitted or top-dose-only effect; inactive = no such curve, though single readings can be large or run the other way; note: potency is the fitted concentration of half-maximal effect; series mostly up to about 76 µM; % of control where 0% means no effect; nearly all actives have a fitted effect of over 35% in size
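Stably transfected U87-MG glioma cells carrying a GRP78-based luciferase sensor; 16 h compound incubation. Luminescence end-point read 10 min after Bright-Glo addition at room temperature.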
TRHR agonist = qHTS for Small Molecule Agonists and Allosteric Enhancers of Human TRH Receptor: Primary Screen for Agonists; Thyrotropin-releasing hormone receptor (Homo sapiens), P34981; TRHR cells, calcium flux fluo-8, FDSS agonist mode; activation, % at 2 µM; 360,000 tested, 0.18% active; in the data active = activation above about 30%; note: 0% is about no effect
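Fluo-8-loaded TRHR cells; 10 s baseline, compound added, kinetic Ca2+ fluorescence read 1/s, agonist mode.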
TRPML1 ag = qHTS for Agonists of the Human Mucolipin Transient Receptor Potential 1 (TRPML1); activation, % (no concentration beside the values); 410,000 tested, 0.12% active; TRPML1-expressing cells, Ca2+ dye fluorescence, FDSS; Mucolipin-1 (Homo sapiens), Q9GZU1; in the data active = activation above about 50%; inconclusive = mostly about 30% to 49%; note: 0% is about no effect
Target sequence (Q9GZU1 whole entry, looked up): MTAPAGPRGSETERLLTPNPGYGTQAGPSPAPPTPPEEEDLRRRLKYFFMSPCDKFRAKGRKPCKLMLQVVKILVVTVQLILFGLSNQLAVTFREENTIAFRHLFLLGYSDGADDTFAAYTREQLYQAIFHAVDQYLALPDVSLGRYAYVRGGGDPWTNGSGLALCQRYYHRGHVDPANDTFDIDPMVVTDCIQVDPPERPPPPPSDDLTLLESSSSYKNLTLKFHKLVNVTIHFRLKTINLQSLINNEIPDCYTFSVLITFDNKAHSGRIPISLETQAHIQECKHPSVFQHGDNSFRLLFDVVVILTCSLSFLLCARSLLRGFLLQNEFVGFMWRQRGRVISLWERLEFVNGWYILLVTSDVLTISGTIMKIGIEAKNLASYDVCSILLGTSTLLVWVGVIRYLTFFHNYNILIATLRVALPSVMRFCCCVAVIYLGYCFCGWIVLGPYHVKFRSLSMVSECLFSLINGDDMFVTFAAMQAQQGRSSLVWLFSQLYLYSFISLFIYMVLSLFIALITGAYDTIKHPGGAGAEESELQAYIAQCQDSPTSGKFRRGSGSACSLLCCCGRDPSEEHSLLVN
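Tet-induced TRPML1-DL cells, 1,500 per well, cultured overnight, were loaded with a no-wash Ca2+ dye for 45–90 min. Calcium fluorescence was recorded on the FDSS for 110 s after compound addition, before the EC80 agonist (4 uM 54-4) was added.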
TRPML1 inh = qHTS for Inhibitors of the Human Mucolipin Transient Receptor Potential 1 (TRPML1); TRPML1-inducible cells, Ca2+ dye fluorescence, FDSS; active compounds read low; inhibition of EC80 agonist-evoked calcium signal; AID 624415, 2012; 390,000 tested, 0.02% active; activity change, negative = inhibition, % (test concentration not listed); Mucolipin-1 (Homo sapiens), Q9GZU1; in the data active = activity change below about -50%; inconclusive = between about -30% and that limit;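 note: stimulus is agonist 54-4 at its EC80 concentration; % is set by controls: 0 for no effect and ±100 for the full control effect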
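Calcium fluorescence in TRPML1-DL cells induced overnight with Tet: a 110 s read after compound pin addition, then a 110 s antagonist read after challenge with 54-4 at 4 uM final (EC80).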
* = called active by the depositor; ? = inconclusive; / = no result shown.

SMILES | TRHR PAM | GRP78 ERSR act | TRHR agonist | TRPML1 ag | TRPML1 inh
O=C(COc1ccc(C(=S)N2CCOCC2)cc1Cl)Nc1ccccc1Cl | 34* | 1% | 1 | -1 | 40
CN(C)/C=C1\C=Cc2ccccc21 | / | -2% | / | 0 | /
COc1ccc(N2CCN(C(=O)c3cc(NC(C)=O)c4c(c3)ncn4CCc3ccccn3)CC2)cc1 | / | 1% | / | / | /
CO[C@H]1[C@H](NC(=O)c2ccco2)c2ccccc2C12CCN(Cc1cccn1-c1ccccn1)CC2 | / | -5% | / | / | /
NC(=O)[C@@H]1CCCN1C(=O)c1cc(NC(=O)c2ccccc2)cc2ncn(C3CCCC3)c12 | / | -6% | / | / | /
O=S(=O)(NC1CCCCC1N1CCOCC1)c1ccc(Cl)cc1 (configuration not stated) | -2 | -4% | 15 | 0 | -15
O=C(O)c1ccc(-c2ccc(/C=c3/sc4nc5ccccc5n4c3=O)o2)cc1Cl | 5 | 5% | 55* | 10 | 15
Cc1ccccc1N1C(=O)c2cccc([N+](=O)[O-])c2C1=O | 1 | -5% | 0 | 0 | -26
CC1=C(C)CC(C(=O)NCCCN2CCCC2=O)C(C(=O)O)C1 (configuration not stated) | -8 | -4% | 0 | 0 | 24
Cc1n[nH]c(C)c1N1C(=O)c2cccc3c(N4CCCCCC4)ccc(c23)C1=O | 6 | 0% | 126* | 61* | -8
CCN1/C(=C/C=C/c2oc3ccc(-c4ccccc4)cc3[n+]2CC)Oc2ccc(-c3ccccc3)cc21 | -24 | -17% | 317* | 80* | -16
CC(=O)Nc1ccc(Nc2cc(-c3ccccc3)nc3ncnn23)cc1 | 38* | -2% | -1 | 1 | 3
COCc1c(C(=O)N2CCC(N3CCCCC3)CC2)cnn1-c1ncc(C)c(-c2cccs2)n1 | / | 3% | / | / | /
O=c1cc(-c2ccc(F)cc2)nc(SCc2nc(-c3ccc(Cl)cc3)no2)[nH]1 | 43* | -3% | 0 | 1 | 7
COc1ccc(C(=O)N2CCN(c3ccccn3)CC2)cc1 | -7 | -1% | 1 | 0 | -3
CN(CC(=O)Nc1ccc(F)cc1)C(=O)Cn1c(=O)oc2ccccc21 | 7 | -1% | 1 | 0 | -2
Cc1c2ccccc2nc2c(F)c(N(C)C)c(F)c(F)c12 | 4 | 5% | 40* | 27 | 9
CCC1(C2CCN(Cc3ccc(OC)cc3)CC2)NC(=O)N(CC2COc3ccccc3O2)C1=O (configuration not stated) | / | -6% | / | / | /
Cc1cc(NC(=O)COC(=O)c2ccc(OC(F)(F)F)cc2)no1 | 4 | -2% | 0 | -1 | -14
CCN1CCN(c2ccc(NC(=O)c3ccc(Br)o3)cc2)CC1 | 33* | -4% | 0 | 0 | 0
Cc1cc(C)c(NC(=O)CN(C)C(C)C(=O)N2CCc3ccccc32)c(C)c1 (configuration not stated) | 32* | -5% | -1 | 0 | -17
Cc1cc2ccccc2c(=O)n1CC(=O)Nc1ccc2c(c1)OCCO2 | 31* | -1% | 0 | 1 | -8
O=C(N/N=C/c1sc2ccccc2c1O)c1cccc2ccccc12 | 5 | -1% | 6 | 1 | 6
CC(=O)NS(=O)(=O)c1ccc(NC(=O)C2c3ccccc3Oc3ccccc32)cc1 | 33* | -2% | 2 | 1 | 4
NS(=O)(=O)c1ccc(CCNC(=O)C2CCN(S(=O)(=O)c3c(Cl)cccc3Cl)CC2)cc1 | 36* | 1% | 0 | 1 | -6
SMILES | TRHR PAM | GRP78 ERSR act | TRHR agonist | TRPML1 ag | TRPML1 inh
CS(=O)(=O)N1CCCC(C(=O)Nc2ccccc2)C1 (configuration not stated) | 32* | -4% | 0 | 0 | -3
CC(=O)N[C@@H](C)C(=O)NCC1Cc2cccc(-c3ccccc3C(F)(F)F)c2O1 (some centres not stated) | / | -5% | / | / | /
Cc1oc(-c2ccccc2NC(=O)C2CCCO2)nc1CNC(=O)c1cc(Cl)ccc1F (configuration not stated) | / | -4% | / | / | /
Cc1ccc(CNC(=O)CSc2ccc(-c3ccccn3)nn2)cc1 | 0 | 1% | -1 | 1 | 0
COc1ccc(OC)c(C(=O)NC(CC(N)=O)c2ccc(NCc3ccccn3)c([N+](=O)[O-])c2)c1 (configuration not stated) | -1 | -5% | 0 | -1 | -10
N#C/C(=C\c1ccc(N2CCCCC2)o1)C(=O)Nc1cccc(Br)c1 | -8 | 5% | 108* | 119* | ?
COc1ccc([C@@H]2CC(=O)c3c(O)cc(O)cc3O2)cc1O | -1 | 5% | 0 | -1 | -4
O=C(NCc1ccccn1)c1cnn(-c2nccc(-c3cccs3)n2)c1C1CC1 | / | 0% | / | / | /
Cc1ccc(-n2c(-c3nn(C)cc3Cl)n[nH]c2=S)cc1 | 31* | -4% | 2 | 0 | 24
COC(=O)c1ccc(C)c(NC(=O)CCSc2ccc(C)cc2)c1 | 34* | -6% | 0 | 1 | -13
Nc1c(C(=O)C2CC2)sc2nc(-c3cccs3)cc(C(F)(F)F)c12 | 10 | -2% | 53* | 17 | 8
CCOC(=O)c1cnc2ccccc2c1Nc1cc(C(=O)O)ccc1C | 37* | -2% | 0 | 1 | 7
N#CCC(N)=C(C#N)C#N | -8 | -2% | 38* | 7 | 0
C/C(=N\NC(=O)c1ccco1)c1ccc(NC(=O)c2ccccc2)cc1 | 1 | 0% | 0 | 2 | -4
COC(=O)[C@@H]1CCCN1Cc1ccc2c(c1)CN(Cc1cccn1-c1ncccn1)CCO2 | / | -3% | / | / | /
O=C(N/C(=C\c1ccccc1)C(=O)N1CCOCC1)c1ccco1 | 30* | 0% | -1 | 0 | -15
CC(=O)Nc1ccc(S(=O)(=O)Nc2ccccc2N2CCOCC2)cc1Cl | -9 | -6% | 1 | 0 | 22
Cc1cccc(N(CC(=O)N2CCN(c3ccc(F)cc3)CC2)S(C)(=O)=O)c1C | -2 | -3% | 0 | 0 | -7
O=C(COc1ccc(F)cc1Br)Nc1ccccc1N1CCOCC1 | -2 | -3% | 2 | 71* | -10
N#CC(c1cccc(C(F)(F)F)c1)(c1ncc(C(F)(F)F)cc1Cl)N1CCOCC1 (configuration not stated) | 11 | -2% | 0 | 56* | -7
COc1cc2nc(N(C)C)c(CNC3CCOC(C)(C)C3)cc2c(OC)c1OC (configuration not stated) | / | -2% | / | / | /
O=C(CN1Cc2ccccc2OC(c2ccsc2)C1)N1CCN(Cc2ccc3c(c2)OCO3)CC1 (configuration not stated) | / | -3% | / | / | /
O=C(CCCc1c[nH]c2ccccc12)N[C@@H](Cc1c[nH]c2ccccc12)C(=O)O | -5 | 0% | 0 | 1 | 25
Cc1ccnc(SCC(=O)N2CCc3ccccc3C2)n1 | -3 | 4% | 0 | 0 | 5

Screens as filed in PubChem BioAssay.
